NS1 inh = qHTS Assay for Inhibitors of Influenza NS1 Protein Function. Potency, µM (top dose mostly 46.1 µM), without a hit: top-dose activity, positive = more growth. 270,000 compounds, 0.4% hits; also: potency is read from the fitted curve at half-maximal effect; actives are rising curves; nearly all actives have a fitted effect of over 50% in size
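A cell-based growth assay was used: compounds that relieve NS1-induced slow growth of budding yeast raise OD600. Assay medium was yeast nitrogen base with ammonium sulphate and -URA supplement, pH 6.0, with 2% galactose.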
FBPA Giardia inh = qHTS Assay for Inhibitors of Fructose-1,6-bisphosphate Aldolase from Giardia Lamblia. A8B2U2. purified Giardia FBPA. Potency, µM (highest dose often 59.6 µM), for the others: top-dose activity, negative = inhibition, hits mostly inhibitors. 290,000 compounds, 0.71% hits; active = well fitted curve in the direction sought with a large enough effect; inconclusive = small, poorly fitted or top-dose-only effect, or another doubt; inactive = no such curve, though single readings can be large; an effect the other way counts as inactive or inconclusive; also: potency is read from the fitted curve at half-maximal effect; % is scaled to controls: 0 for no effect and ±100 for the full control effect; nearly all actives have a fitted effect of over 55% in size
Target sequence (A8B2U2 whole entry, looked up): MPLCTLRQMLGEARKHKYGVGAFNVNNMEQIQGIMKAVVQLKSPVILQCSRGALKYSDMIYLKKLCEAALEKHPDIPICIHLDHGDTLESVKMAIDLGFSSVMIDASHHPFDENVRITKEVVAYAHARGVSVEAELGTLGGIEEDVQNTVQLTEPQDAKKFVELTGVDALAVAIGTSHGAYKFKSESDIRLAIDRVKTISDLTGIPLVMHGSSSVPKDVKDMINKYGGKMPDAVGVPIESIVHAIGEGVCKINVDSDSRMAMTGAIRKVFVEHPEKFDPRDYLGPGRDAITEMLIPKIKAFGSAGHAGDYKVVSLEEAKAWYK
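Giardia FBPA (40 nM reagent) was preincubated 10 min at RT with compound (up to 57.5 uM final), then substrate plus GAPDH/TPI/NAD/arsenate coupling system with diaphorase/resazurin was added; resorufin fluorescence (525/598 nm) was read after 20 min.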
Shiga inhibitor = A qHTS for Small Molecule Inhibitors of Shiga Toxin. inhibition, % at 38.7 µM. AID 2315, 2010. 290,000 compounds, 9.2% hits. Vero cells, Shiga toxin protein synthesis inhibition reporter; in the data active = inhibition mostly above about 28%, no sharp cut-off; inactive = mostly below about 43%; also: 0% is about no effect
LmPK inh = qHTS Assay for Inhibitors of Leishmania Mexicana Pyruvate Kinase (LmPK). Q27686. purified LmPK, Kinase-Glo ATP luminescence, 1 h. Potency, µM (doses to about 57.5 µM), inactives show at the top dose activity change, negative = inhibition, hits mostly inhibitors. 290,000 compounds, 0.37% hits; active = well fitted curve in the direction sought with a large enough effect; inconclusive = small, poorly fitted or top-dose-only effect, or another doubt; inactive = no such curve, though single readings can be large; an effect the other way counts as inactive or inconclusive; also: potency is read from the fitted curve at half-maximal effect; % is scaled to controls: 0 for no effect and ±100 for the full control effect
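Screened at intermediate enzyme activity to detect both inhibitors and activators: LmPK at 0.1 nM, with a 0.5 nM enzyme column as activation reference. PEP 0.5 mM, ADP 0.1 mM; ATP detected by luminescence after 1 h.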
CHX counter-1 = Cycloheximide Counterscreen for Small Molecule Inhibitors of Shiga Toxin; cell reporter, cycloheximide protein synthesis inhibition counterscreen; max response, %; AID 2314, 2010; 300,000 compounds, 12% hits; in the data active = max response mostly above about 13%, no sharp cut-off; inactive = mostly below about 14%; also: read at 38.3 µM for the half of the compounds with a filed dose; 0% is about no effect
CHX counter-2 = Cycloheximide Counterscreen for Small Molecule Inhibitors of Shiga Toxin (Confirmatory) | shares compounds with Shiga inhibitor | Cycloheximide counterscreen, protein synthesis reporter, Shiga toxin assay | Potency, µM (highest dose often 38.3 µM), without a hit: at the highest dose activity (activation), most hits filed as activators | 510 compounds, 3% hits | AID 2318, 2010; also: potency is read from the fitted curve at half-maximal effect; 0% is about no effect
An asterisk follows results filed as active; ? = inconclusive; nt = no result given; + = active, no number; [ ] = another dose, or the depositor's remark. A selection: hits, their analogues and other compounds. The true share with any hit is near 14%. Unless noted, calls follow the shape of the full dose curve.

SMILES | NS1 inh | FBPA Giardia inh | Shiga inhibitor | LmPK inh | CHX counter-1 | CHX counter-2
c1coc(-c2nnc(SCc3cn4ccccc4n3)o2)c1 | -14% | -11% | -2 | 6% | -1 | nt
CCN1CCC(NC(=O)Nc2cc(Cl)ccc2OC)CC1 | nt | -1% | 7 | 0% | -1 | nt
CC(C)CCCC(C)C1CCC2C3CC(=O)[C@H]4CC(O)CC[C@]4(C)C3CC[C@@]12C (some centres undefined) | nt | 13% | nt | nt | nt | nt
COc1ccc(N(C(=O)c2csnn2)C(C(=O)NC2CCCC2)c2cccs2)cc1 (centres undefined) | -1% | nt | 56* | -2% | -6 | -4%
Cc1ccc(S(=O)(=O)N2CCC(C(=O)N[C@@H](Cc3ccccc3)C(=O)O)CC2)cc1 | 1% | 25% | 34* | 3% | 5 | 0%
COC(=O)[C@@H]1C=C[C@H](C)[C@H](CCOc2ccccc2)O1 | nt | 7% | nt | nt | nt | nt
O=C(Nc1ccc(Cl)cc1)c1ccncc1 | -25% | 2% | 52* | 0% | 20 | ?
O=C(O)CCC(=O)Nc1ccc2ccccc2c1 | 2% | nt | nt | nt | nt | nt
Cc1cc(C)c(NC(=O)CN2C(=O)CC(C)S(=O)(=O)c3ccccc32)c(C)c1 (centres undefined) | 13% | 6% | -7 | 2% | 13 | nt
COc1cccc(/C=N/NC(=O)c2c(C)nc3ccc(Cl)cn23)c1O | -26% | -19% | 6 | 3% | -1 | nt
COc1cccc(-c2csc(N3CCN(C(=O)Nc4ccc(F)cc4)CC3)n2)c1 | ? | 2% | 34* | 3% | 5 | 0%
COc1ccc(C(=O)Nc2cccc3nc(C)ccc23)cc1OC | ? | 2% | 24* | 4% | 10 | 1%
O=C(c1cccc(Cl)c1)N1CCN(c2ccccn2)CC1 | -5% | 0% | -6 | -2% | -1 | nt
Cc1cc(C)n(-c2nc3c(c(=O)[nH]c(=O)n3C)n2Cc2cccc(Br)c2)n1 | 0% | 1% | 84* | -3% | 4 | -3%
CCn1c(-c2cccnc2)n[nH]c1=S | 11% | ? | 10 | -5% | -2 | nt
CC1(C)CCC(=O)N[C@H]1CC(=O)C[C@H]1NC(=O)CCC1(C)C | 0% | nt | nt | nt | nt | nt
O=C(Sc1cccc2cccnc12)c1ccccc1Br | -60% | 6% | 41* | -1% | 8 | 9%
Cc1ccc(C(CC(=O)NCc2ccco2)c2ccc(OC(C)C)cc2)cc1 (centres undefined) | -40% | 0% | 42* | -12% | 15 | 5%
Cc1sc(NC(=O)COc2cccc(-n3cnnn3)c2)c(C#N)c1C | 7% | 7% | 75* | 1% | 2 | 0%
COc1ccc(C(=O)COC(=O)CCN2C(=O)C3C4C=CC(C5CC45)C3C2=O)cc1 (centres undefined) | -39% | nt | -31 | -5% | 1 | nt
COc1ccc2[nH]c(C(=O)NCCCn3ccnc3)cc2c1 | 0% | -2% | -5 | 2% | -2 | nt
O=C(NC1Cc2ccccc2C1)c1cc(COc2ccc(F)cc2Cl)on1 | -3% | 8% | -6 | -1% | -4 | nt
O=C(c1cc2c(s1)-c1ccccc1OC2)N1CCN(c2ccccc2)CC1 | -24% | 30% | 62* | 0% | 5 | -2%
CCOC(=O)c1cnc2c(-c3cccc(Br)c3)cnn2c1C | -7% | 8% | + | 6% | 6 | 2.8µM*
O=C1CCCC(=O)N1c1ccc(O)cc1 | 5% | 1% | -12 | -9% | -2 | nt
c1ccc(CNc2oc(-c3ccccc3)nc2-c2ccccc2)cc1 | nt | -1% | nt | nt | nt | nt
CC(C)CC1=C/C(=C/c2ccc(-c3ccccc3)o2)C(=O)O1 | 12% | 1% | 40* | 2% | 9 | 0%
CC(=O)c1ccc(N2CCN(S(=O)(=O)c3ccc4c(c3)CC(C)N4C(C)=O)CC2)cc1 (centres undefined) | 7% | nt | 34* | 1% | 11 | 9%
CC1CCc2sc(C(=O)NN)cc2C1 (centres undefined) | nt | 0% | 36* | 0% | 11 | -3%
COCCCNC(=O)c1cn(C)c(=O)c2c1c1ccccc1n2C | 1% | -10% | 33* | 6% | -1 | 1%

Screens deposited in PubChem BioAssay by National Center for Advancing Translational Sciences (NCATS).
